Source: PubChem BioAssay (Tox21)
Results filed as inconclusive are left out. Calls of active or inactive are those of the source. Unless noted, the call rests on the fitted dose curve; in most records, active means well fitted curve in the direction sought with a large enough effect in the repeat runs; inconclusive means weak or mixed curves; inactive means no such curve, though single readings can be large; an effect the other way counts as inactive or inconclusive.

Assays:
[1] = qHTS assay to identify small molecule antagonists of the estrogen receptor alpha (ER-alpha) signaling pathway using the BG1 cell line in the presence of 0.1 nM 17-beta-estradiol - cell viability counter screen (AID 1259241); further: nearly all actives have a fitted effect of over 40% in size; further: potency means the concentration at half of the fitted maximal effect
Summary of the method: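 Cytotoxicity counter-screen: live-cell protease activity measured by fluorescence (30 min reagent step) in the same wells. Cells were VM7Luc4E2 with endogenous ER-alpha and ERE-driven luciferase, treated 22 hr at 37C alongside 0.1 nM 17beta-estradiol final.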

[2] = target: Estrogen receptor (Homo sapiens) (UniProt P03372); test: qHTS assay to identify small molecule antagonists of the estrogen receptor alpha (ER-alpha) signaling pathway using the BG1 cell line in the presence of 0.1 nM 17-beta-estradiol (AID 1259244); further: nearly all actives have a fitted effect of over 50% in size; further: potency means the concentration at half of the fitted maximal effect
Chain of Estrogen receptor (Homo sapiens) (P03372 whole entry, looked up): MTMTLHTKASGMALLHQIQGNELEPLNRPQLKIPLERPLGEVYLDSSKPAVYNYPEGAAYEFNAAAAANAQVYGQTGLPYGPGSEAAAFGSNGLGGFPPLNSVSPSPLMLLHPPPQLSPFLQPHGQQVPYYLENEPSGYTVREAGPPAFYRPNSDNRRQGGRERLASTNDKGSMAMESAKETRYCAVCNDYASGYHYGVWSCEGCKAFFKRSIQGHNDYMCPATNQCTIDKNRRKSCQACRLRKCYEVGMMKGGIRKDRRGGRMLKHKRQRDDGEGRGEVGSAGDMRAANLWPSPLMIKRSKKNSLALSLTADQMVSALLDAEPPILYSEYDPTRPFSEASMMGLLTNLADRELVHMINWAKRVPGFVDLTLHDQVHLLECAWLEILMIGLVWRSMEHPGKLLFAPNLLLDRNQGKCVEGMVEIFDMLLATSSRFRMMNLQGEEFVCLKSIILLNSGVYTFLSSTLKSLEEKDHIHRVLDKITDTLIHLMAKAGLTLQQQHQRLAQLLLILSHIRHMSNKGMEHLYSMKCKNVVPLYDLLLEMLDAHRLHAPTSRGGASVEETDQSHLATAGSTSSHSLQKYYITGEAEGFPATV
Summary of the method: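 Seeding of stripped-serum-adapted VM7Luc4E2 cells, 24 h attachment, compound transfer, then 0.1 nM final 17beta-estradiol; after 22 h incubation, ONE-Glo reagent and luminescence reading.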

[3] = qHTS assay to identify small molecule phospholipidosis (PLD) inducers (AID 1259344; active means well fitted curve in the direction sought with a large enough effect; an effect the other way counts as inactive or inconclusive; further: potency means the concentration at half of the fitted maximal effect)
Summary of the method: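 Accumulated phospholipid, stained red by LipidTOX during 24 h compound treatment of HepG2 cells at 37 C, is quantified from images as pit number and intensity, normalised per cell using Hoechst-stained nuclei.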

[4] = qHTS assay to identify small molecule HDAC inhibitors (AID 1259364); further: potency means the concentration at half of the fitted maximal effect;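 further: wild-type HCT-116 cells with endogenous class I/II HDAC activity; nearly all actives have a fitted effect of over 45% in size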
Summary of the method: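 After a 2 hr compound incubation (37C, 5% CO2), HCT-116 cells seeded at 1,500/well the day before received HDAC-Glo reagent; signal read as luminescence after 30 min at room temperature.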

[5] = qHTS assay to identify small molecule agonists of the sonic hedgehog signaling (Shh) pathway - cell viability counter screen (AID 1259366); further: nearly all actives have a fitted effect of over 50% in size; further: potency means the concentration at half of the fitted maximal effect
Summary of the method: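 Cytotoxicity counter screen: CellTiter-Fluor reagent added after 23 h compound exposure, then 1 h at 37C and fluorescence read. Cells were 3T3 Gli1-Luc, seeded 2,000 per well and dosed 4 h post-plating.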

[6] = qHTS assay to identify small molecule antagonists of the sonic hedgehog signaling (Shh) pathway - cell viability counter screen (AID 1259367); further: nearly all actives have a fitted effect of over 55% in size; further: potency means the concentration at half of the fitted maximal effect
Summary of the method: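 CellTiter-Fluor signal in conditioned medium-stimulated 3T3 Gli1-Luc cells, 23 hr compound exposure, 37C.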

[7] = qHTS assay to identify small molecule agonists of the sonic hedgehog signaling (Shh) pathway (AID 1259368; calls by dose curve;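 further: NIH/3T3-derived 3T3Gli1-Luc cells carrying a stable Gli1-driven firefly luciferase reporter; series mostly up to about 92 µM; nearly all actives have a fitted effect of over 15% in size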)
Summary of the method: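 Stable NIH/3T3 Gli1-Luc reporter clone; 24 hr cpd exposure after a 4 hr settling period; luminescence endpoint.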

[8] = target: Estrogen receptor beta (Homo sapiens) (UniProt Q92731); test: qHTS assay to identify small molecule agonists of the estrogen receptor beta (ER-beta) signaling pathway (AID 1259377; active means well fitted activation curve with a large enough effect in the signal ratio in the repeat runs, not every such curve was filed as active; the % refers to the signal ratio)
Chain of Estrogen receptor beta (Homo sapiens) (Q92731 whole entry, looked up): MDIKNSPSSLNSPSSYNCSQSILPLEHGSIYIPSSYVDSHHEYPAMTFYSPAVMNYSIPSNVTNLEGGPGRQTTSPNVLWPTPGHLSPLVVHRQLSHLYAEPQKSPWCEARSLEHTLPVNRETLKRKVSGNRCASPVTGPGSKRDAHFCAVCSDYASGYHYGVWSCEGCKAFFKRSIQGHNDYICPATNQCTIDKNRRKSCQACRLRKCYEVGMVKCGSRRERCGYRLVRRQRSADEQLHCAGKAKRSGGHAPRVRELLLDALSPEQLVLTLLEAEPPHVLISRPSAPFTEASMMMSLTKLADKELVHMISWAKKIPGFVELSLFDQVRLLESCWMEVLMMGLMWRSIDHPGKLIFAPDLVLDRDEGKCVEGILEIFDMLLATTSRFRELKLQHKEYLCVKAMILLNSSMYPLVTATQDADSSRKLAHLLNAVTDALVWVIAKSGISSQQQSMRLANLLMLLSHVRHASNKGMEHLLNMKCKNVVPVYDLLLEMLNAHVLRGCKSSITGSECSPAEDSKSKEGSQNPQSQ
Summary of the method: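 Ratiometric beta-lactamase FRET read-out came after 2 h substrate loading at room temperature. It followed 16 h compound treatment at 37C of GripTite HEK293T cells carrying a UAS-bla reporter, plated in 2% charcoal-stripped FBS medium.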

[9] = target: Estrogen receptor beta (Homo sapiens) (UniProt Q92731); test: qHTS assay to identify small molecule antagonists of the estrogen receptor beta (ER-beta) signaling pathway (AID 1259378; active means well fitted inhibition curve with a large enough effect in the signal ratio in the repeat runs, not every such curve was filed as active; the % refers to the signal ratio; further: potency means the concentration at half of the fitted maximal effect)
Summary of the method: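 Antagonist mode: compounds added to beta-lactamase reporter HEK293T ER-beta-UAS cells stimulated with E2 (1nM final), 16 hr at 37C. LiveBLAzer B/G FRET substrate, 2 hours room temperature, fluorescence read-out.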

[10] = target: Androgen receptor (Homo sapiens) (UniProt P10275); test: qHTS assay to identify small molecule agonists of the androgen receptor (AR) signaling pathway in the presence of an antagonist (AID 1259381; calls by dose curve; further: nearly all actives have a fitted effect of over 15% in size)
Chain of Androgen receptor (Homo sapiens) (P10275 whole entry, looked up): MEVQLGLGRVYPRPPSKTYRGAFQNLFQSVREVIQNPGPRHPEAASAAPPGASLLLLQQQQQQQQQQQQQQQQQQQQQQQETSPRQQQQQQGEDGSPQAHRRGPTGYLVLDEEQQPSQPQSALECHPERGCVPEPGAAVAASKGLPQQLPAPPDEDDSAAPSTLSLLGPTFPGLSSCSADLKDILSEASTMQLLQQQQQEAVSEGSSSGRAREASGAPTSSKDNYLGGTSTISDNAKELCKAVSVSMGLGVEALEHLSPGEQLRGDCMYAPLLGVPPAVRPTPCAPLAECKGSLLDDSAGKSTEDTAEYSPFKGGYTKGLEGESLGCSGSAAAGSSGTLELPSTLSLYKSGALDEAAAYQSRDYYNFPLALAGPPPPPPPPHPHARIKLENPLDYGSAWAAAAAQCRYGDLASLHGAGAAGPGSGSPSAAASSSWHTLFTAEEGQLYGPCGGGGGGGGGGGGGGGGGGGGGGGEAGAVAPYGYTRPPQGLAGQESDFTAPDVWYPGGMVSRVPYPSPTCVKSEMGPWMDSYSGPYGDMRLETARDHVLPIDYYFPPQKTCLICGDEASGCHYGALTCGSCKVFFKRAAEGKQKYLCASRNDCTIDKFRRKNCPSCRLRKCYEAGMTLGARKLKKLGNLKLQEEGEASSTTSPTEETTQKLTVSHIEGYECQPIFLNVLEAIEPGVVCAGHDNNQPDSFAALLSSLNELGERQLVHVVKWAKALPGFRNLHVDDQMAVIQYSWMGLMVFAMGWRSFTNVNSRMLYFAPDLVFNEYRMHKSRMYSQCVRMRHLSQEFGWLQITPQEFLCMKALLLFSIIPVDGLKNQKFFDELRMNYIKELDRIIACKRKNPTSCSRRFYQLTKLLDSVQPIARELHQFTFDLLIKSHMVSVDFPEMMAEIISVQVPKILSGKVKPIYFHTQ
Summary of the method: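 AR antagonist background: nilutamide 3.0uM final. Cell line: MDA-kb2, MMTV-driven luciferase, responsive to both AR and GR. Exposure 16hr, 37C, no CO2; ONE-Glo luminescence.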

[11] = qHTS assay to identify small molecule antagonists of the estrogen receptor beta (ER-beta) signaling pathway - cell viability counter screen (AID 1259382); further: nearly all actives have a fitted effect of over 55% in size; further: potency means the concentration at half of the fitted maximal effect
Summary of the method: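 HEK293T ER-beta-UAS-bla, 2% charcoal-stripped FBS; compounds + 1nM E2 16 hr 37C; CellTiter-Glo luminescence, 30 min RT.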

[12] = target: Estrogen receptor (Homo sapiens) (UniProt P03372); test: qHTS assay to identify small molecule agonists of the estrogen receptor alpha (ER-alpha) signaling pathway in the presence of an antagonist (AID 1259383; calls by dose curve; further: top concentration of the series differs between compounds; nearly all actives have a fitted effect of over 15% in size)
Summary of the method: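 ER-alpha agonism measured under antagonist challenge: 10.0nM ICI-182,780 (final) plus compound, 15 concentrations, 22hr, VM7Luc4E2 ERE-luciferase cells. Read by luminescence.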

[13] = qHTS assay to identify small molecule agonists or antagonists of the thyroid stimulating hormone receptor (TSHR) signaling pathway - wild type cell line counter screen (AID 1259384; calls by dose curve)
Summary of the method: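 Counter screen in untransfected Hek293: compounds (15-point titration, triplicate) plus phosphodiesterase inhibitor Ro20-1724 added after 18 h plating; 30 min RT. Intracellular cAMP via competitive d2/cryptate immunoassay, 1 h incubation.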

[14] = target: Thyrotropin receptor (Homo sapiens) (UniProt P16473); test: qHTS assay to identify small molecule antagonists of the thyroid stimulating hormone receptor (TSHR) signaling pathway (AID 1259385; calls by dose curve; further: nearly all actives have a fitted effect of over 20% in size; further: potency means the concentration at half of the fitted maximal effect)
Chain of Thyrotropin receptor (Homo sapiens) (P16473 whole entry, looked up): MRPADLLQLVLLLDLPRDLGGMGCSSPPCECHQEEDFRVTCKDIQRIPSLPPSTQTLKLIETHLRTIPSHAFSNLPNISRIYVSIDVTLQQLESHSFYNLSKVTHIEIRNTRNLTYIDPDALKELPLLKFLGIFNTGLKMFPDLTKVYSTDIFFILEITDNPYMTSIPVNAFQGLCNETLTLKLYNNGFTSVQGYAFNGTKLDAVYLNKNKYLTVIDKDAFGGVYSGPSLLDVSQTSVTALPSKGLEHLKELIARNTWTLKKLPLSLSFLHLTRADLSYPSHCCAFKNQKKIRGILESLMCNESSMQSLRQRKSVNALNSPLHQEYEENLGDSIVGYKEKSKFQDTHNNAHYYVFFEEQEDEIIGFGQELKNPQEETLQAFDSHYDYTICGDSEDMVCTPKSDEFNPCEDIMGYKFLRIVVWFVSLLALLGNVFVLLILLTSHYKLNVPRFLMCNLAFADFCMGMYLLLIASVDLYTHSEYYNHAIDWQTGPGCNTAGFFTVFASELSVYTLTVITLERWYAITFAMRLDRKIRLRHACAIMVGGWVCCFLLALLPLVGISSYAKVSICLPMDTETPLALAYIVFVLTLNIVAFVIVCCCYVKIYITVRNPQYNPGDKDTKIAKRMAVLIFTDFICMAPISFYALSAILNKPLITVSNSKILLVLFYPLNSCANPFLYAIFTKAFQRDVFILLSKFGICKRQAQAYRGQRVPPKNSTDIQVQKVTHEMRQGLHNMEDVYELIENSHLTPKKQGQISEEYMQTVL
Summary of the method: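 Antagonist mode: compound-treated TSHR-expressing HEK293 cells were stimulated with 1.5 ng/mL TSH (final) in presence of Ro20-1724 for 30 min at RT. HTRF cAMP detection after 1 h; each compound tested at 15 concentrations, triplicate.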

[15] = target: Androgen receptor (Homo sapiens) (UniProt P10275); test: qHTS assay to identify small molecule antagonists of the androgen receptor (AR) signaling pathway using the MDA cell line in the presence of 0.5 nM R1881 (AID 1259243); further: nearly all actives have a fitted effect of over 50% in size; further: potency means the concentration at half of the fitted maximal effect
Summary of the method: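 Cells: MDA-kb2 (MMTV-luc). Stimulus: 0.5 nM R1881. Time: 16 hr, 37C, no CO2. Detection: ONE-Glo luminescence after 30 min at RT.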

[16] = qHTS assay to identify small molecule HDAC inhibitors - cell viability counter screen (AID 1259365); further: nearly all actives have a fitted effect of over 50% in size; further: potency means the concentration at half of the fitted maximal effect
Summary of the method: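 CellTiter-Glo luminescence (30 min, room temperature) reported viability after a 2 h compound exposure at 37 C. Cells: wild-type HCT-116, 1,500 per well, seeded the night before.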

[17] = qHTS assay to identify small molecule antagonists of the sonic hedgehog signaling (Shh) pathway (AID 1259369; calls by dose curve; further: nearly all actives have a fitted effect of over 45% in size; further: potency means the concentration at half of the fitted maximal effect)
Summary of the method: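 Gli1 transcriptional reporter (firefly Luc) in NIH/3T3 background, conditioned-medium activated. 24hr exposure, luminescence endpoint.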

[18] = qHTS assay to identify small molecule agonists of the androgen receptor (AR) signaling pathway in the presence of an antagonist - cell viability counter screen (AID 1259379); further: nearly all actives have a fitted effect of over 25% in size; further: potency means the concentration at half of the fitted maximal effect
Summary of the method: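 Counter screen for cell viability run in parallel with the AR agonist-mode luciferase assay. MDA-kb2 cells were co-treated with nilutamide (3.0uM final) and compounds, then incubated 16 hr at 37C, and CellTiter-Fluor fluorescence was measured.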

[19] = qHTS assay to identify small molecule agonists of the estrogen receptor beta (ER-beta) signaling pathway - cell viability counter screen (AID 1259380); further: nearly all actives have a fitted effect of over 30% in size; further: potency means the concentration at half of the fitted maximal effect
Summary of the method: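 In this qHTS counter screen, HEK293T cells carrying an ER-beta/UAS beta-lactamase reporter, grown in 2% charcoal-stripped FBS, received compound for 16 hr; ATP-based CellTiter-Glo luminescence was then read after 30 min at room temperature.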

[20] = qHTS assay to identify small molecule antagonists of the androgen receptor (AR) signaling pathway using the MDA cell line in the presence of 0.5 nM R1881 - cell viability counter screen (AID 1259242); further: nearly all actives have a fitted effect of over 45% in size; further: potency means the concentration at half of the fitted maximal effect
Summary of the method: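 Human breast carcinoma MDA-kb2 cells, cultured without CO2, receive compounds alongside 0.5 nM (final) R1881 agonist. After 16 hr at 37C, viability is taken as live-cell protease signal.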

Measured: Potency

OCCN1CCN(CC/C=C2/c3ccccc3Sc3ccc(C(F)(F)F)cc32)CC1
active: [3] 10 µM | [5] 21.1 µM | [9] 11.9 µM | [11] 26.6 µM
not listed: [15] | [16] | [17] | [18] | [19] | [20]
inactive: all other assays above

CCC(C)Nc1ccc(NC(C)CC)cc1 (configuration not stated)
active: [1] 9.88 µM | [15] 1.57 µM | [2] 2.48 µM | [16] 24.8 µM | [5] 11.1 µM | [6] 19.7 µM | [17] 3.93 µM | [18] 24.8 µM | [19] 3.93 µM | [11] 5.55 µM
inactive: [4] | [7] | [10] | [12]

COc1cccc2c1C(=O)c1c(O)c3c(c(O)c1C2=O)C[C@@](O)(C(=O)CO)C[C@@H]3O[C@H]1C[C@H](N)[C@H](O[C@@H]2CCCCO2)[C@H](C)O1
active: [1] 13.3 µM | [4] 11.9 µM | [5] 11.9 µM | [6] 11.9 µM
inactive: [2] | [3] | [16] | [7] | [10] | [12] | [13] | [14]

CCCCCCCCCCC=O
not listed: [2] | [3] | [8] | [9] | [12] | [13] | [20]
inactive: all other assays above

COc1cc(-c2ccc(N=C=O)c(OC)c2)ccc1N=C=O
not listed: [2] | [3] | [10] | [12] | [13] | [14] | [15] | [16]
inactive: all other assays above

Oc1ccc2c(c1)-c1ccccc1C2
active: [15] 7.7 µM | [17] 13.7 µM
inactive: [1] | [4] | [6] | [7] | [18] | [19] | [10] | [11] | [13] | [14]

CCCCCCCCn1sc(Cl)c(Cl)c1=O
inactive: [1] | [4] | [16] | [7] | [8] | [12]
active: [20] 15.4 µM | [18] 27.3 µM | [19] 12.2 µM | [14] 61.1 µM

CCCCCCCCCCCCCCCCCC[N+](C)(C)C
inactive: [1] | [4] | [7] | [12] | [13] | [14]
active: [15] 27.4 µM | [2] 54.6 µM | [5] 68.8 µM | [17] 0.274 µM | [18] 61.3 µM | [19] 27.4 µM | [11] 30.7 µM

CC(C)(C)NC(=O)[C@@H]1C[C@@H]2CCCC[C@@H]2CN1C[C@@H](O)[C@H](Cc1ccccc1)NC(=O)[C@H](CC(N)=O)NC(=O)c1ccc2ccccc2n1
inactive: [3] | [4] | [16] | [7] | [12] | [13] | [14]
active: [1] 27.7 µM | [2] 61.9 µM | [5] 9.82 µM | [6] 13.9 µM | [17] 24.7 µM | [9] 17.5 µM | [18] 61.9 µM | [19] 55.2 µM | [11] 61.9 µM

Fc1ccc([C@@H]2CCNC[C@H]2COc2ccc3c(c2)OCO3)cc1
active: [19] 33.5 µM | [11] 26.6 µM
not listed: [8] | [9] | [15] | [18] | [20]
inactive: all other assays above

CCCCCCCC/C=C\CCCCCCCCOCCO
active: [1] 63.1 µM | [2] 2.51 µM | [6] 63.1 µM | [17] 14.1 µM | [18] 28.2 µM | [19] 28.2 µM | [11] 28.2 µM | [14] 89.1 µM
inactive: [4] | [16] | [7] | [12]

O=C(Oc1ccccc1)c1ccccc1C(=O)Oc1ccccc1
inactive: [1] | [2] | [4] | [16] | [6] | [7] | [11] | [12]
active: [9] 48.6 µM

CNc1ccc(O)cc1
active: [1] 21.6 µM | [20] 61 µM | [16] 48.5 µM | [5] 12.2 µM | [6] 15.3 µM | [18] 61 µM | [19] 30.6 µM | [11] 61 µM
inactive: [7]

CNCc1cc(F)ccc1Oc1ccc(Cl)c(Cl)c1
inactive: [1] | [4] | [16] | [7] | [8] | [12] | [13] | [14]
active: [2] 54.5 µM | [17] 12.2 µM | [18] 54.5 µM | [19] 27.3 µM

CCCCCCCCCCCCCCCC[N+](C)(C)CCN(Cc1ccc(OC)cc1)c1ncccn1
active: [17] 2.66 µM | [19] 11.9 µM | [11] 13.3 µM
inactive: [1] | [2] | [3] | [4] | [7] | [12]
